About 2,000 (36%) of roughly 5,500 compounds were called active. About 18% were inconclusive and are not listed. Rule as the data show it: active = normalized growth mostly below about 0.91 (no sharp cut-off); inconclusive = no clear call, values can overlap the other calls; inactive = mostly above about 0.92. The list shows a part of the results. Where a SMILES comes first, the peptide text is derived from it. The star is where a group is joined. Cbz = O=C(OCc1ccccc1)*
Assay: chemical genetic growth profiling, strain panel (AID 1159580);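 also: tested at 20 µM; growth read once vehicle control cultures reached saturation at 30 °C; 1 = growth at the plate median or of vehicle wells; lower values mean less growth of the strain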
Details: S. cerevisiae deletion strains, growth OD
[1] = locus YHR030C, strain SLT2, active compounds read low
[2] = locus YHR079C, strain IRE1, active compounds read low
[3] = locus YJL095W, strain BCK1, active compounds read low
[4] = locus YJR066W, strain TOR1, active compounds read low
[5] = locus YLR113W, strain HOG1, active compounds read low
[6] = locus YNL183C, strain NPR1, active compounds read low
[7] = locus YOR231W, strain MKK1, active compounds read low
[8] = locus YPL256C, strain CLN2, active compounds read low
[9] = locus YAL040C, strain CLN3, active compounds read low
[10] = locus YCL061C, strain MRC1 (second series), active compounds read low
[11] = locus YDR363W, strain ESC2, active compounds read low
[12] = locus YER002W, strain NOP16, active compounds read low
[13] = locus YMR263W, strain SAP30, active compounds read low
[14] = locus YMR307W, strain GAS1, active compounds read low
[15] = locus YNL175C, strain NOP13, active compounds read low
[16] = locus YNL197C, strain WHI3, active compounds read low
[17] = locus YNL224C, strain SQS1, active compounds read low
[18] = locus YNL322C, strain KRE1, active compounds read low
[19] = locus YOR083W, strain WHI5 (second series), active compounds read low
[20] = locus YAL013W, strain DEP1, active compounds read low
[21] = locus YGR229C, strain SMI1, active compounds read low
[22] = locus YJR075W, strain HOC1, active compounds read low
[23] = locus YPL055C, strain LGE1, active compounds read low
[24] = locus YDR150W, strain NUM1, active compounds read low

Measured: normalized growth

COC(=O)[C@H](Cc1ccccc1)NC(=O)[C@@H](N)CC(=O)O (H-Asp-Phe-OMe)
inactive: locus YAL021C, strain ccr4, active compounds read low 1.01 | locus YAL026C, strain drs2, active compounds read low 1.01 | locus YAL030W, strain snc1, active compounds read low 1 | locus YBL061C, strain skt5, active compounds read low 1.02 | locus YBR009C, strain hhf1, active compounds read low 1.02 | locus YBR023C, strain chs3, active compounds read low 1.02 | locus YBR171W, strain sec66, active compounds read low 1.02 | locus YBR231C, strain swc5, active compounds read low 1.03 | locus YBR279W, strain paf1, active compounds read low 1.02 | locus YCL011C, strain gbp2, active compounds read low 1.02 | locus YCL016C, strain dcc1, active compounds read low 1.01 | locus YCL061C, strain MRC1, active compounds read low 1.01 | locus YCL069W, strain vba3, active compounds read low 1.02 | locus YCR088W, strain abp1, active compounds read low 1.01 | locus YDL005C, strain med2, active compounds read low 1 | locus YDL040C, strain nat1, active compounds read low 1.01 | locus YDR001C, strain nth1, active compounds read low 1.02 | locus YDR069C, strain doa4, active compounds read low 1.02 | locus YDR137W, strain rgp1, active compounds read low 1.01 | locus YDR159W, strain sac3, active compounds read low 1.02 | locus YDR195W, strain ref2 1.01 | locus YDR297W, strain sur2, active compounds read low 1.02 | locus YDR334W, strain swr1, active compounds read low 1.01 | locus YDR335W, strain msn5, active compounds read low 1.02 | locus YDR392W, strain spt3, active compounds read low 0.958 | locus YEL003W, strain gim4, active compounds read low 1.02 | locus YEL037C, strain rad23, active compounds read low 1.02 | locus YEL061C, strain CIN8 (second series), active compounds read low 1.01 | locus YER015W, strain faa2, active compounds read low 1.01 | locus YER016W, strain bim1, active compounds read low 1.01 | locus YER111C, strain swi4, active compounds read low 1.02 | locus YER155C, strain BEM2 (second series), active compounds read low 1.03 | locus YFR010W, strain ubp6, active compounds read low 1.02 | locus YGL167C, strain pmr1, active compounds read low 1.02 | locus YGL173C, strain kem1, active compounds read low 1.01 | locus YGL227W, strain vid30, active compounds read low 1.02 | locus YGL240W, strain doc1, active compounds read low 1.04 | locus YGL253W, strain hxk2, active compounds read low 1 | locus YHR013C, strain ard1, active compounds read low 1.01 | locus YHR027C, strain rpn1, active compounds read low 1.02 | [1] 1.02 | [2] 1.02 | locus YHR142W, strain chs7, active compounds read low 1.01 | locus YJL092W, strain hpr5, active compounds read low 1.02 | locus YJL095W, strain BCK1 (second series), active compounds read low 1.02 | [3] 0.978 | locus YJL115W, strain asf1, active compounds read low 1.02 | locus YJL129C, strain trk1, active compounds read low 1.01 | locus YJL154C, strain vps35, active compounds read low 1.02 | locus YJL164C, strain tpk1, active compounds read low 0.999 | locus YJL166W, strain qcr8, active compounds read low 1.03 | [4] 0.961 | locus YKL160W, strain elf1, active compounds read low 1.02 | locus YKR026C, strain gcn3, active compounds read low 1.02 | locus YKR091W, strain srl3, active compounds read low 1.02 | locus YLL001W, strain dnm1, active compounds read low 1.01 | locus YLL026W, active compounds read low 1.02 | locus YLL041C, strain sdh2, active compounds read low 1.02 | locus YLR027C, strain aat2, active compounds read low 1.02 | [5] 0.969 | locus YLR221C, strain rsa3, active compounds read low 0.998 | locus YLR258W, strain gsy2, active compounds read low 1.02 | locus YLR262C, strain YPT6 (second series), active compounds read low 1.02 | locus YLR320W, strain mms22, active compounds read low 1.01 | locus YLR342W, strain FKS1, active compounds read low 1.03 | locus YLR357W, strain rsc2, active compounds read low 1.03 | locus YLR370C, strain arc18, active compounds read low 1.01 | locus YLR384C, strain iki3, active compounds read low 1.02 | locus YML120C, strain ndi1, active compounds read low 1.01 | locus YMR058W, strain fet3, active compounds read low 1.02 | locus YMR125W, strain sto1, active compounds read low 1.01 | locus YMR129W, active compounds read low 1.02 | locus YMR205C, strain PFK2, active compounds read low 1.02 | locus YMR231W, strain pep5, active compounds read low 1.03 | locus YNL071W, strain lat1, active compounds read low 1.02 | [6] 0.96 | locus YNL209W, strain ssb2, active compounds read low 1.01 | locus YNL248C, strain rpa49, active compounds read low 1 | locus YNL322C, strain KRE1 (second series), active compounds read low 1.02 | locus YNR049C, strain mso1, active compounds read low 1.02 | locus YOR001W, strain rrp6, active compounds read low 1.01 | locus YOR070C, strain gyp1, active compounds read low 1.01 | locus YOR080W, strain dia2, active compounds read low 1.02 | locus YOR083W, strain WHI5, active compounds read low 1.02 | locus YOR106W, strain vam3, active compounds read low 1.03 | [7] 1.02 | locus YOR265W, strain rbl2, active compounds read low 1.01 | locus YOR270C, strain vph1, active compounds read low 1.05 | locus YOR290C, strain snf2, active compounds read low 0.995 | locus YPL051W, strain arl3, active compounds read low 1.03 | locus YPL078C, strain atp4, active compounds read low 1.02 | locus YPL106C, strain sse1, active compounds read low 1.03 | locus YPL240C, strain hsp82, active compounds read low 1.01 | [8] 1.02

CC(C)[C@H](NC(=O)OCc1ccccc1)C(=O)N[C@H](C=O)Cc1ccccc1 (Cbz-Val-Phe-aldehyde)
inactive: [9] 0.961 | [10] 1 | [11] 1.04 | [12] 0.993 | [13] 0.976 | [14] 1.02 | [15] 0.969 | [16] 0.969 | [17] 0.996 | [18] 1 | [19] 0.997

CC(=O)NC(Cc1ccccc1)C(=O)O (centres undefined)
inactive: [1] 0.979 | [2] 0.984 | [3] 0.985 | [4] 0.91 | [5] 1.02 | [6] 0.89 | [7] 0.997 | [8] 0.984

Cc1ccc(S(=O)(=O)N[C@@H](CCCCN)C(=O)CCl)cc1
inactive: [20] 1.02 | [9] 1.04 | [10] 1.01 | [11] 1.05 | [12] 1.02 | [21] 0.962 | [22] 0.995 | [13] 1.01 | [14] 1.01 | [15] 1.01 | [16] 1.02 | [17] 1.01 | [18] 1.02 | [19] 1.01 | [23] 1.03

Cc1ccc(S(=O)(=O)N[C@@H](Cc2ccccc2)C(=O)CCl)cc1
inactive: [9] 0.932 | [10] 0.987 | [24] 0.998 | [11] 1 | [22] 0.959 | [13] 0.993 | locus YNL128W, strain TEP1, active compounds read low 0.955 | [17] 0.954 | [18] 1.01 | [19] 0.957 | [23] 0.983
active: [12] 0.904 | [14] 0.896 | [15] 0.902 | [16] 0.892

CSc1nsc(SC)c1C(=O)NC(=O)Nc1ccc(F)cc1F
inactive: [20] 1.01 | locus YBR229C, strain ROT2, active compounds read low 1.01 | locus YDL101C, strain DUN1, active compounds read low 1.04 | [24] 1.04 | locus YEL061C, strain CIN8, active compounds read low 1.01 | locus YGR078C, strain PAC10, active compounds read low 1.01 | [21] 1.02 | [1] 1.1 | locus YHR087W, strain rtc3, active compounds read low 1.02 | locus YJR043C, strain POL32, active compounds read low 1.01 | [22] 1.01 | locus YKL190W, strain CNB1, active compounds read low 1.02 | locus YLR039C, strain RIC1, active compounds read low 1.03 | locus YLR058C, strain SHM2 (second series), active compounds read low 1 | locus YLR085C, strain ARP6, active compounds read low 1.02 | locus YLR262C, strain YPT6, active compounds read low 1 | locus YML094W, strain GIM5, active compounds read low 1.08 | locus YMR219W, strain ESC1, active compounds read low 1 | [13] 0.993 | locus YNL153C, strain GIM3, active compounds read low 1.01 | locus YNL298W, strain CLA4 (second series), active compounds read low 1.04 | [18] 1.02 | locus YNR030W, strain Alg12, active compounds read low 1.03 | [23] 1.08 | locus YPL241C, strain CIN2, active compounds read low 1.07 | locus YPR135W, strain CTF4, active compounds read low 1.07

Source: PubChem BioAssay AID1159580 (chemical genetic matrix, 2015)
